Records with an inconclusive call do not appear. The source made the active and inactive calls. Calls come from the whole dose curve.
Legend:
[1] = molecular target: Acetylcholinesterase (Homo sapiens) (UniProt P22303); test: Acetylcholinesterase (AChE) small molecule antagonists: colormetric cell-based qHTS assay (AID 1347395); note: nearly all actives have a fitted effect of over 30% in size
Procedure, shortened: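 Colorimetric readout: DTNB quantifies thiocholine from acetylthiocholine hydrolysed by endogenous AChE of SH-SY5Y cells (2,000/well, plated overnight). Compound pretreatment 30 min, substrate incubation 90 min, both 37 C.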

[2] = molecular target: Acetylcholinesterase (Homo sapiens) (UniProt P22303); test: Acetylcholinesterase (AChE) small molecule antagonists: enzyme-based qHTS assay (AID 1347397); conditions: Potency: AChE enzyme activity inhibition; outcome: AChE enzyme activity inhibition; note: nearly all actives have a fitted effect of over 55% in size
Procedure, shortened: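 Absorbance-based detection of thiocholine with DTNB served as the read-out. Recombinant human AChE was exposed to compound for 30 min at RT before a 10 min RT incubation with acetylthiocholine.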

[3] = molecular target: Acetylcholinesterase (Homo sapiens) (UniProt P22303); test: Acetylcholinesterase (AChE) small molecule antagonists: fluorescence cell-based qHTS assay (AID 1347398); conditions: Potency: AChE activity; outcome: AChE activity; note: nearly all actives have a fitted effect of over 50% in size
Procedure, shortened: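 Fluorimetric cell-based assay: intact SH-SY5Y cells, 30 min compound preincubation at 37 C, acetylthiocholine substrate with thiol probe Thiolite Green, 40 min RT development, fluorescence 490/520 nm.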

[4] = molecular target: Acetylcholinesterase (Homo sapiens) (UniProt P22303); test: Acetylcholinesterase (AChE) small molecule antagonists: enzyme-based qHTS assay with human liver microsomes (AID 1347399); conditions: Potency: qHTS inhibition; outcome: qHTS inhibition; note: nearly all actives have a fitted effect of over 60% in size
Procedure, shortened: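 Recombinant human AChE (50 mU/mL in the enzyme mix) and human liver microsomes (0.25 mg/mL final) were preincubated with compound and NADPH (0.25 mg/mL final) for 30 min at 37 C. Acetylthiocholine/DTNB was then added; thiocholine was read colorimetrically after 10 min at room temperature.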
% is set by controls: 0 for no effect and ±100 for the full control effect.

Sequence of Acetylcholinesterase (Homo sapiens) (P22303 whole entry, looked up): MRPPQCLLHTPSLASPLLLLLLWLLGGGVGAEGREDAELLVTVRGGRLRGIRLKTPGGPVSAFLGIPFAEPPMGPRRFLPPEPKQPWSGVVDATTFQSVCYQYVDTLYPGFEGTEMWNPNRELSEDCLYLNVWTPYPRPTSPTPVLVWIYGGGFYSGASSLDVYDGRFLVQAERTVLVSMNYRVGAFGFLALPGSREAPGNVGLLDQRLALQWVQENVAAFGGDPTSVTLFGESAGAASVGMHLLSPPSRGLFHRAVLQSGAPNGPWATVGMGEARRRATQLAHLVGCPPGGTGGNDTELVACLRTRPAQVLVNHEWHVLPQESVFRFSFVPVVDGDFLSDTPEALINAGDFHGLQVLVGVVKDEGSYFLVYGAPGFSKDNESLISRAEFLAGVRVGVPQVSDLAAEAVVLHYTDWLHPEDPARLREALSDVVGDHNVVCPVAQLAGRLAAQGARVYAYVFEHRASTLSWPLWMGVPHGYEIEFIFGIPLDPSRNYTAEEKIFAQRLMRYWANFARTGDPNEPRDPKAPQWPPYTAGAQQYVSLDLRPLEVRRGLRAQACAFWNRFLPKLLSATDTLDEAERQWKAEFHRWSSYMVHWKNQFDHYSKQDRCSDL

COc1ccnc(CS(=O)c2nc3cc(OC(F)F)ccc3[nH]2)c1OC (configuration not stated)
inactive: Potency [1] | Potency [2] | Potency [3]

CC(=O)OC(C)C[N+](C)(C)C (configuration not stated)
inactive: Potency [1] | Potency [2] | Potency [3]

OCC(CO)N[C@H]1C[C@](O)(CO)[C@@H](O)[C@H](O)[C@H]1O
inactive: Potency [1] | Potency [2] | Potency [3]

CCn1c(=O)c2c(nc(/C=C/c3ccc(OC)c(OC)c3)n2C)n(CC)c1=O
inactive: Potency [1] | Potency [2] | Potency [3] | Potency [4]

CCOC(=O)N1CCC(Nc2ccc(Cl)cc2N)CC1
inactive: Potency [1] | Potency [2] | Potency [3]

CCOC(=O)COC(=O)c1cc(Oc2ccc(C(F)(F)F)cc2Cl)ccc1[N+](=O)[O-]
inactive: Potency [1] | Potency [2] | Potency [3]

CC1=C(/C=C/C(C)=C/C=C/C(C)=C\C=O)C(C)(C)CCC1
inactive: Potency [1] | Potency [2] | Potency [3] | Potency [4]

C=CCCCC
inactive: Potency [1] | Potency [2] | Potency [3] | Potency [4]

CC(=O)SC[C@@H](Cc1ccccc1)C(=O)NCC(=O)OCc1ccccc1
inactive: Potency [1] | Potency [2] | Potency [3] | Potency [4]

C=C(C)CCCC
inactive: Potency [1] | Potency [2] | Potency [3] | Potency [4]

Cc1c(NC(C)C)c(=O)n(-c2ccccc2)n1C
inactive: Potency [1] | Potency [2] | Potency [3] | Potency [4]

CO[Si](CCC1CCC2OC2C1)(OC)OC (configuration not stated)
inactive: Potency [1] | Potency [2] | Potency [3] | Potency [4]

c1ccc(B(c2ccccc2)c2ccccc2)cc1
inactive: Potency [1] | Potency [2] | Potency [3] | Potency [4]

C=CC(=C)CC/C=C(\C)CCC=C(C)C
inactive: activity, negative = inhibition [1] -2.99% [at 23.6 µM] | activity change, negative = inhibition [2] 0.554% [at 23.6 µM] | activity change, negative = inhibition [3] -5.88% [at 23.8 µM]

OCCNCc1ccccc1
inactive: Potency [1] | Potency [2] | Potency [3] | Potency [4]

O=C(O)[C@H](O)c1ccccc1
inactive: Potency [1] | Potency [2] | Potency [3]

C=CC1CC2C=CC1C2 (configuration not stated)
inactive: Potency [1] | Potency [2] | Potency [3] | Potency [4]

CCc1cc(Cc2cc(CC)c(N)c(CC)c2)cc(CC)c1N
inactive: Potency [1] | Potency [2] | Potency [3]

CN(C)CCN(C)CCO
inactive: Potency [1] | Potency [2] | Potency [3]

COc1ccc(-c2coc3cc(O)ccc3c2=O)cc1
inactive: Potency [1] | Potency [2] | Potency [3]

Cc1ccc(N)nc1
inactive: Potency [1] | Potency [2] | Potency [3]

OC[C@@H](O)[C@H](O)[C@@H](O)[C@@H](O)CO
inactive: Potency [1] | Potency [2] | Potency [3]

CC(C)=CCC/C(C)=C\C#N
inactive: Potency [1] | Potency [2] | Potency [3]

C[C@H]1O[C@@H](n2cc(F)c(=O)[nH]c2=O)[C@H](O)[C@@H]1O
inactive: Potency [1] | Potency [2] | Potency [3] | Potency [4]

OC(CCN1CCCCC1)(c1ccccc1)C1CC2C=CC1C2 (configuration not stated)
inactive: Potency [1] | Potency [2] | Potency [3]

Cc1ccc(C(C)NC(=O)[C@@H](NC(=O)OC(C)C)C(C)C)cc1 (some centres not stated)
inactive: Potency [1] | Potency [2] | Potency [3] | Potency [4]

CCCC(C)C=O (configuration not stated)
inactive: Potency [1] | Potency [2] | Potency [3]

O=C(O)c1c(O)c(-c2ccccc2)nc2ccccc12
inactive: Potency [1] | Potency [2] | Potency [3]

Nc1ccc(C(=O)OCC(O)CO)cc1 (configuration not stated)
inactive: Potency [1] | Potency [2] | Potency [3] | Potency [4]

COC(=O)NCCC[Si](OC)(OC)OC
inactive: Potency [1] | Potency [2] | Potency [3] | Potency [4]

CCCCC(CC)COCCO (configuration not stated)
inactive: Potency [1] | Potency [2] | Potency [3]

CCCCC(=O)O[C@]1(C(=O)CO)[C@H](C)C[C@H]2[C@@H]3CCC4=CC(=O)C=C[C@]4(C)[C@@]3(F)[C@@H](O)C[C@@]21C
inactive: Potency [1] | Potency [2] | Potency [3] | Potency [4]

C=CCN(CC=C)CC=C
inactive: Potency [1] | Potency [2] | Potency [3]

C=C(C)C(=O)OCCOCC
inactive: Potency [1] | Potency [2] | Potency [3] | Potency [4]

CN1CCN(C2=Nc3ccccc3Sc3ccc(Cl)cc32)CC1
inactive: Potency [1] | Potency [2] | Potency [3] | Potency [4]

CC(CN(C)C)CN1c2ccccc2CCc2ccccc21 (configuration not stated)
inactive: Potency [1] | Potency [2] | Potency [3] | Potency [4]

Cc1ccc(S(=O)(=O)C(I)I)cc1
inactive: Potency [1] | Potency [2] | Potency [3] | Potency [4]

Cc1onc(-c2ccccc2)c1-c1ccc(S(N)(=O)=O)cc1
inactive: Potency [1] | Potency [2] | Potency [3] | Potency [4]

CC(C)Cc1ccc(C(C)C(=O)OCc2ccccn2)cc1 (configuration not stated)
inactive: Potency [1] | Potency [2] | Potency [3] | Potency [4]

CC(=O)c1ccc2c(c1)CCCC2
inactive: Potency [1] | Potency [2] | Potency [3] | Potency [4]

C/C(=N\[Si](C)(C)C)O[Si](C)(C)C
inactive: Potency [1] | Potency [2] | Potency [3] | Potency [4]

CC(=O)OCC1=C(C(=O)O)N2C(=O)[C@@H](NC(=O)Cc3cccs3)[C@H]2SC1
inactive: Potency [1] | Potency [2] | Potency [3] | Potency [4]

COC(C)(C)CC(C)=O
inactive: Potency [1] | Potency [2] | Potency [3] | Potency [4]

O=C(Cl)c1cccc([N+](=O)[O-])c1
inactive: Potency [1] | Potency [2] | Potency [3] | Potency [4]

CC(C)(C)c1cc(CO)cc(C(C)(C)C)c1O
inactive: Potency [1] | Potency [2] | Potency [3] | Potency [4]

CCCCCCCCCC(C)=O
inactive: Potency [1] | Potency [2] | Potency [3] | Potency [4]

CCCCN
inactive: Potency [1] | Potency [2] | Potency [3] | Potency [4]

Nc1ccc(F)cc1
inactive: Potency [1] | Potency [2] | Potency [3] | Potency [4]

CCCCCCCCCCCCCCC[C@H](O)[C@@H](N)CO
inactive: Potency [1] | Potency [2] | Potency [3] | Potency [4]

O=c1[nH][nH]c(=O)c2cc([N+](=O)[O-])ccc12
inactive: Potency [1] | Potency [2] | Potency [3] | Potency [4]

C[C@@H](O)[C@H]1C(=O)N2C(C(=O)O)=C(SCCN=CN)C[C@H]12
inactive: Potency [1] | Potency [2] | Potency [3] | Potency [4]

CCOC(=O)c1ccc(O)c(O)c1
inactive: Potency [1] | Potency [2] | Potency [3] | Potency [4]

O=C(O)CCCc1ccccc1
inactive: Potency [1] | Potency [2] | Potency [3] | Potency [4]

C=CC(C)(CCC=C(C)C)OC=O (configuration not stated)
inactive: Potency [1] | Potency [2] | Potency [3] | Potency [4]

CC(CCc1ccc2c(c1)OCO2)NN (configuration not stated)
inactive: Potency [1] | Potency [2] | Potency [3] | Potency [4]

CC(=O)Oc1ccc(C(C)=O)cc1
inactive: Potency [1] | Potency [2] | Potency [3] | Potency [4]

CCC(=O)O[C@]1(C(=O)COC)[C@@H](C)C[C@H]2[C@@H]3CCC4=CC(=O)C=C[C@]4(C)C3(F)[C@@H](O)C[C@@]21C (some centres not stated)
inactive: Potency [1] | Potency [2] | Potency [3] | Potency [4]

CC(C)(C)C1CCCCC1=O (configuration not stated)
inactive: Potency [1] | Potency [2] | Potency [3] | Potency [4]

CC(=O)c1ccc2c(c1)Cc1ccccc1-2
inactive: Potency [1] | Potency [2] | Potency [3] | Potency [4]

CCC(=O)/C=C/c1ccc(OC)cc1
inactive: Potency [1] | Potency [2] | Potency [3] | Potency [4]

Cc1cccc(N(C)C(=S)Oc2ccc3c(c2)CCC3)c1
inactive: Potency [1] | Potency [2] | Potency [3] | Potency [4]

S=C(SSSSSSC(=S)N1CCCCC1)N1CCCCC1
inactive: activity, negative = inhibition [1] -0.568% [at 23.6 µM] | activity change, negative = inhibition [2] 0.13% [at 23.6 µM] | activity change, negative = inhibition [3] -3% [at 23.8 µM] | activity change, negative = inhibition [4] -2.6% [at 23.6 µM]

CCOC(=O)C(=O)OCC
inactive: Potency [1] | Potency [2] | Potency [3] | Potency [4]

CC(=O)O[C@@H]1C[C@@H]2CC[C@@]1(C)C2(C)C
inactive: Potency [1] | Potency [2] | Potency [3] | Potency [4]

C=C(C)C1CCC(C)(O)CC1 (configuration not stated)
inactive: Potency [1] | Potency [2] | Potency [3] | Potency [4]

CCCCCCCCCCCCCOP(=O)(O)O
inactive: Potency [1] | Potency [2] | Potency [3] | Potency [4]

CCCCC/C=C/CC1CC(=O)OC1=O (configuration not stated)
inactive: Potency [1] | Potency [2] | Potency [3] | Potency [4]

C=C(C)C(=O)OC1CC(C)CC(C)(C)C1 (configuration not stated)
inactive: Potency [1] | Potency [2] | Potency [3] | Potency [4]

CC(=O)OCC(=O)[C@@]1(O)[C@H](OC(C)=O)C[C@H]2[C@@H]3CCC4=CC(=O)C=C[C@]4(C)[C@@]3(F)[C@@H](O)C[C@@]21C
inactive: Potency [1] | Potency [2] | Potency [3] | Potency [4]

Nc1nc(N)c(-c2ccccc2)s1
inactive: Potency [1] | Potency [2] | Potency [3] | Potency [4]

CCCCc1ccc2nc(NC(=O)OC)[nH]c2c1
inactive: Potency [1] | Potency [2] | Potency [3] | Potency [4]

C=CC(=O)OCC1CCCO1 (configuration not stated)
inactive: Potency [1] | Potency [2] | Potency [3] | Potency [4]

CCCCCN(CCCCC)C(=O)C(CCC(=O)O)NC(=O)c1ccc(Cl)c(Cl)c1 (configuration not stated)
inactive: Potency [1] | Potency [2] | Potency [3] | Potency [4]

Cc1c(N=C=O)cccc1N=C=O
inactive: Potency [1] | Potency [2] | Potency [3] | Potency [4]

Sc1nc2ccccc2s1
inactive: Potency [1] | Potency [2] | Potency [3] | Potency [4]

Reference: PubChem BioAssay (Tox21)
